The source made the active and inactive calls. The calls were made as follows: active = hit-call score of the fitted dose curve at least 0.9, where 1 is the maximum; inactive = score below 0.9.

Read-out in this assay: Monokine induced gamma interferon (MIG), CXCL9 (gene 4283)
Briefly: BSK_BE3C_MIG: BioMAP Diversity Plus: BE3C Assay for Monokine induced gamma interferon (MIG) Biomarker Activity (AID 2283035). As to conditions: primary human bronchial epithelial cells; actives raise or lower the signal. On the procedure: BSK_BE3C is a cell-based, multiplexed-readout assay that uses bronchial epithelial cell, a human lung primary cell, with measurements taken at 24 hours after chemical dosing in a 96-well plate.BSK_BE3C_MIG is an assay component measured in the BSK_BE3C assay. It measures MIG antibody related to regulation of gene expression using ELISA technology.Data from the assay component BSK_BE3C_MIG was analyzed into 1 assay endpoint. This assay endpoint, BSK_BE3C_MIG, was analyzed with bidirectional fitting relative to DMSO as the negative control and baseline of activity. Using a type of binding reporter, gain or loss-of-signal activity can be used to understand changes in the signaling as they relate to the gene CXCL9. Furthermore, this assay endpoint can be referred to as a primary readout, because this assay has produced multiple assay endpoints where this one serves a signaling function. To generalize the intended target to other relatable targets, this assay endpoint is annotated to the cytokine intended target family, where the subfamily is chemotactic factor.
The levels of cell surface (or secreted, indicated by the prefix "s") biomarker endpoints were measured by ELISA. Overt cytotoxicity to cells in confluent adherent cultures (all systems other than the BT system) was assessed by measuring total protein levels using sulforhodamine B (SRB) staining in parallel cultures at the time of biomarker measurements, indicated as SRB endpoints. For proliferation assays for adherent cell types, individual cell types are cultured at sub-confluence and relative cell numbers quantified by SRB staining at time points optimized for each system (48 h: 3C and CASM3C systems; 72 h: BT and HDF3CGF systems; 96 h: SAg system). SRB was performed by staining cells with 0.1% SRB after fixation with 10% TCA and reading wells at 560 nm.Viability and proliferation of PBMC (T cells) was quantified by Alamar Blue reduction for the SAg and BT systems. For PBMC viability (referred to as PBMC Cytotoxicity within the assay endpoint names), cells were plated (75,000/well in a 96-well plate) and then chemical samples added for 1 h before addition of activators, SEB and TSST-1 (20 ng/mL final concentration each). Cells were incubated for 90 h. Then, Alamar Blue (20 uL/well) (Invitrogen, Cat DAL1100) was added for 6 h, and the plates were read with a fluorescence microplate reader at 546/580 nm (excitation/emission). For PBMC proliferation, cells were plated and activated as above but incubated for only 16 h prior to addition of Alamar Blue. Plates were read after 6 h.
Consider `CCCCCCCC(=O)OC`, for which the result was inactive.

In the case of `CSc1ccc(Oc2ccc(S(N)(=O)=O)cc2CN(C)C)cc1C`, the result was inactive.

`CC(=O)S[C@H](C(=O)N[C@H]1Cc2ccccc2[C@H]2CCC[C@@H](C(=O)O)N2C1=O)C(C)C`: the result was inactive.

For `O=C(O)CN(CC(=O)O)CC(=O)O`, the result was inactive.

`CCCCCCCCCCCCCCCCO`: the result was inactive.

As to `O=C1CCCCC1`, the result was inactive.

As for `Nc1nc(=S)c2[nH]cnc2[nH]1`, the outcome was inactive.

Take `CCCC[C@H]1CN(CC2CCOCC2)C(=O)OC12CCN(C1(C)CCN(C(=O)c3c(C)ncnc3C)CC1)CC2`: the outcome was inactive.

On to `CS(=O)(=O)c1ccc([C@@H](C[C@H]2CCC(=O)C2)C(=O)Nc2cnccn2)cc1Cl`, for which the result was inactive.

In the case of `O=C1O[C@H]([C@H](O)CO)C(O)=C1O`, the outcome was inactive.

Take `CCCCCCCCCCCCCCOS(=O)(=O)O`: the AC50 is 34.2 µM (active).

Take `CCN(CC)CCOc1ccc(C(=C(Cl)c2ccccc2)c2ccccc2)cc1`: the AC50 is 25.7 µM (active).

In the case of `Cc1ccc(C(C)(C)C)c(O)c1`, the result was inactive.

Regarding `COC(=O)CCC(=O)OC`, the outcome was inactive.

Regarding `CC(C)COC(=O)CCCCC(=O)OCC(C)C`, the outcome was inactive.

Take `CO[C@@H]1COCC[C@@H]1N[C@@H]1CC[C@@](C(=O)N2CCc3ncc(C(F)(F)F)cc3C2)(C(C)C)C1`: the result was inactive.

On to `CC(C)(C)c1ccccc1`, for which the outcome was inactive.

For the molecule `O=C1c2c(O)cccc2Cc2cccc(O)c21`, the outcome was inactive.

On to `OCC(O)CO`, for which the result was inactive.

On to `CCCC(=O)O`, for which the outcome was inactive.

Turning to `OCC(CO)n1cnc(-c2ccc(F)cc2)c1-c1ccnc(Oc2ccccc2)n1`, the result was inactive.

Consider `O=C1OC(c2ccc(O)cc2)(c2ccc(O)cc2)c2ccccc21`, for which the AC50 is 7.79 µM (active).

For `c1ccc2occc2c1`, the result was inactive.

With `CC(=O)[C@@]1(O)CC[C@H]2[C@@H]3CCC4=CC(=O)CC[C@]4(C)[C@H]3CC[C@@]21C`, the outcome was inactive.

With `C=CCCCCCCCCCCCC`, the result was inactive.

As for `CCCCCCC(C=O)=Cc1ccccc1`, the result was inactive.

As to `CN(C)CCCN1c2ccccc2Sc2ccc(Cl)cc21`, the half-maximal activity concentration (AC50) was 38.4 µM (active).

In the case of `CN(C)CCCN(C)CCCN(C)C`, the result was inactive.

For `O=C(Oc1ccccc1)c1cccc(C(=O)Oc2ccccc2)c1`, the result was inactive.

Turning to `Cc1c(C)c2c(c(C)c1O)CCC(C)(COc1ccc(CC3SC(=O)NC3=O)cc1)O2` (stereo not given), the AC50 was 31.8 µM (active).

Turning to `CC(C)NCC(O)c1ccc(O)c(O)c1` (stereo not given), the outcome was inactive.

Regarding `C=CCc1ccc(OC)c(OC)c1`, the result was inactive.

Turning to `O=Cc1ccccc1C=O`, the outcome was inactive.

In the case of `COc1ccc(C(=O)Nc2nc3ccccc3c(NCc3ccccc3)c2C#N)cc1`, the outcome was inactive.

With `COc1ccc(OC(F)(F)F)cc1CN[C@H]1CCCN[C@H]1c1ccccc1`, the outcome was inactive.

For the molecule `CCc1cc(C2=C(C(=O)O)N(c3ccccc3C(F)(F)F)S(=O)(=O)c3ccccc32)cc2c1OCO2`, the result was inactive.

Turning to `CC(=O)O`, the result was inactive.

In the case of `O=[Si]=O`, the result was inactive.

As to `CC(N)=O`, the result was inactive.

For `C/C=C/C=C/C(=O)O`, the outcome was inactive.
